Data taken from PubChem BioAssay (NCATS).
Inconclusive results are not listed. For part of these data: Results with a measured potency or affinity are listed apart. The source made the active and inactive calls.

How the values were obtained:
[1] = Ebola virus entry assay, green fluorescence channel
[2] = Ebola virus entry assay, green fluorescence channel; remark: listed apart in the source
[3] = Ebola virus entry assay, blue channel fluorescence
[4] = Ebola virus entry assay, ratio channel
[5] = Ebola virus entry assay, reporter ratio channel; AC50: Channel type: primary unless noted; outcome: Channel type: primary unless noted
[6] = Ebola virus entry assay, ratio channel readout
[7] = Ebola virus entry assay, green channel fluorescence
[8] = Ebola virus entry assay, blue channel fluorescence; remark: listed apart in the source
[9] = Ebola virus entry assay, blue channel (ratio component)
[10] = Ebola virus entry reporter assay, green channel fluorescence
[11] = Ebola virus entry cell assay, ratio channel
[12] = Ebola virus entry assay, blue channel fluorescence; remark: listed apart in the source
[13] = High-throughput drug toxicity screening in the BPDCN cell line Gen2.2 (AID 1224824); conditions: Gen2.2 BPDCN cells; at 45.8 µM (top of the series);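 note: cells exposed to compounds for 48 h before reading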
Procedure, shortened: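 Gen2.2, 500 cells/well, phenol red-free RPMI/10% FBS/Pen-Strep; 48 h cpd, 37 °C/5% CO2; CTG lum, 15 min RT. Norm: DMSO = 100%, bortezomib 9.2 uM final = 0%.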

[14] = High-throughput drug toxicity screening in the BPDCN cell line Cal-1 (AID 1224825); conditions: Cal-1 BPDCN cell viability, qHTS; at 45.8 µM (top of the series)
Procedure, shortened: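 500 Cal-1 cells/well, RPMI + glutamine + 10% FBS (phenol red-free); cpd added by pin tool; 48 h, 37C, 5% CO2; CTG 15 min RT, lumi read. Normalised: DMSO 100%, bortezomib 9.2 uM 0%.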

[15] = qHTS assay for measurement of the activity of small molecule inhibitors on Zika virus induced Caspase-3 activity in human astrocytoma cells (AID 1224859; active = well fitted inhibition curve with a large enough effect;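 note: plate controls were ZIKV-infected untreated cells for no effect and uninfected cells for full effect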); conditions: SNB-19 ZIKV-induced caspase-3/7, luminescence, 6 h; series mostly up to 45.7 µM
Procedure, shortened: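 Readout is luminescence from Caspase-Glo 3/7 added after a 6 h ZIKV infection (2 FFU/cell) of compound-pretreated (1 h) SNB-19 cells; data expressed as % inhibition versus uninfected and infected wells.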

[16] = qHTS Screen of the MIPE 4.0 Collection Against Ewings Sarcoma (RDES) (AID 1259252; active = well fitted inhibition curve with a large enough effect;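 note: 100% = DMSO-treated cells and 0% = medium-only wells without cells; nearly all actives have a fitted effect of over 35% in size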); conditions: RD-ES Ewing sarcoma viability, CellTiter-Glo, 48 h; series mostly up to 45.8 µM
Procedure, shortened: (§1)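 After a 4 h attachment period in RPMI/5% FBS, cells were pin-dosed with test compounds; DMSO served as negative and 9.2 uM bortezomib (final) as positive control. Luminescent CellTiter-Glo signal at 48 h defined viability.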

[17] = qHTS Screen of the MIPE 4.0 Collection Against Ewings Sarcoma (TC32) (AID 1259256; active = well fitted inhibition curve with a large enough effect;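 note: 100% = DMSO-treated cells and 0% = medium-only wells without cells; nearly all actives have a fitted effect of over 45% in size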); conditions: TC32 Ewing sarcoma viability, CellTiter-Glo, 48 h; series mostly up to 45.8 µM
Procedure, shortened: as §1

[18] = qHTS assay for measurement of the activity of small molecule inhibitors on Zika virus induced Caspase-3 activity in human iPSC derived neural progenitor cells (hNPCs) (AID 1224857; active = well fitted inhibition curve with a large enough effect; note: % of control where 0% means no effect; nearly all actives have a fitted effect of over 65% in size); conditions: hNPCs ZIKV-induced caspase-3/7, Caspase-Glo luminescence, 6 h; series mostly up to 45.7 µM
Procedure, shortened: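 Quantitative HTS format: human iPSC neural progenitors, 1 h compound pretreatment, ZIKV 2 FFU/cell for 6 h at 37 C. Percent inhibition derived from luminescent caspase-3/7 signal between uninfected and infected controls.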
Throughout, for efficacy: 0% is about no effect.

CCCCc1oc2ccccc2c1C(=O)c1cc(I)c(OCCN(CC)CC)c(I)c1
active: AC50 [3] 3.55 µM | AC50 [4] 2.82 µM | AC50 [5] 2.82 µM
inactive: efficacy [1] 105% | outcome [2]

N=c1nc(N2CCCCC2)cc(N)n1O
inactive: efficacy [1] -16.3% | outcome [2] | outcome [6] | outcome [7] | outcome [8] | outcome [5] | outcome [9] | outcome [10] | outcome [11]

O=C1C(=O)c2ccccc2C(O)=C1C1CCC(c2ccc(Cl)cc2)CC1 (configuration not stated)
inactive: efficacy [1] 18.6% | outcome [12] | outcome [2] | outcome [7] | outcome [8] | outcome [5] | outcome [9] | outcome [11]

O=c1[nH]cc(F)c(=O)[nH]1
inactive: efficacy [1] 26.1% | outcome [12] | outcome [2] | outcome [4] | outcome [7] | outcome [8] | outcome [5] | outcome [9] | outcome [11]

CCN1/C(=C/C=C/c2sc3ccccc3[n+]2CC)Sc2ccccc21
inactive: efficacy [1] 26.7% | outcome [3] | outcome [4] | outcome [7] | outcome [5]

CCC[C@H](N[C@@H](C)C(=O)N1[C@H](C(=O)O)C[C@@H]2CCCC[C@@H]21)C(=O)OCC
inactive: efficacy [1] -25% | outcome [2] | outcome [3] | outcome [4] | outcome [7] | outcome [8] | outcome [5] | outcome [9] | outcome [11]

CCCCc1nc(Cl)c(CO)n1Cc1ccc(-c2ccccc2-c2nn[nH]n2)cc1
inactive: efficacy [1] -25.2% | outcome [2] | outcome [6] | outcome [3] | outcome [4] | outcome [7] | outcome [8] | outcome [5] | outcome [9] | outcome [10] | outcome [11]

Cc1ncc([N+](=O)[O-])n1CCO
inactive: efficacy [1] -56.3% | outcome [2] | outcome [6] | outcome [4] | outcome [7] | outcome [5] | outcome [10] | outcome [11]

O=[N+]([O-])c1ccc(O)c2ncccc12
active: AC50 [3] 31.6 µM | AC50 [4] 28.2 µM | AC50 [5] 28.2 µM
inactive: efficacy [1] -18.6% | outcome [7]

CCCCOCCOCCOCc1cc2c(cc1CCC)OCO2
inactive: efficacy [1] -21% | outcome [3] | outcome [4] | outcome [7] | outcome [5] | outcome [9]

Cn1cc[nH]c1=S
inactive: efficacy [1] -16% | outcome [2] | outcome [3] | outcome [4] | outcome [7] | outcome [8] | outcome [5] | outcome [9] | outcome [10] | outcome [11]

COc1ccccc1OCCNCC(O)COc1cccc2[nH]c3ccccc3c12 (configuration not stated)
inactive: efficacy [1] 67.7% | outcome [6]
active: AC50 [12] 11.2 µM | AC50 [4] 2.24 µM | AC50 [5] 2.24 µM | AC50 [11] 10 µM

O=c1[nH]cnc2c1ncn2[C@H]1CC[C@@H](CO)O1
inactive: efficacy [1] -19.1% | outcome [2] | outcome [7] | outcome [8] | outcome [5] | outcome [9] | outcome [10] | outcome [11]

O=C(CCCN1CCC(O)(c2ccc(Cl)cc2)CC1)c1ccc(F)cc1
active: AC50 [3] 10 µM | AC50 [4] 10 µM | AC50 [5] 10 µM
inactive: efficacy [1] 61.7% | outcome [2] | outcome [6]

CC1=C(C(=O)O)N2C(=O)[C@@H](NC(=O)[C@H](N)c3ccc(O)cc3)[C@H]2SC1
inactive: efficacy [1] -8.88% | outcome [2] | outcome [6] | outcome [3] | outcome [4] | outcome [7] | outcome [8] | outcome [5] | outcome [9] | outcome [10] | outcome [11]

CN(C)CCc1ccc(O)cc1
inactive: efficacy [1] -10.6% | outcome [3] | outcome [4] | outcome [7] | outcome [5] | outcome [9] | outcome [15] | Potency [16] | Potency [17]
191%: cell viability, % of control (lower = more cytotoxic) [13]
108%: viability (% of control) [14]

CCN(CC)C(=O)N[C@@H]1C=C2c3cccc4[nH]cc(c34)C[C@@H]2N(C)C1
active: AC50 [5] 31.6 µM
inactive: efficacy [1] 16% | outcome [3] | outcome [4] | outcome [7] | outcome [9] | Potency [18] | outcome [15]

NP(N)(=O)NC(=O)c1ccc(F)cc1
inactive: efficacy [1] -25% | outcome [3] | outcome [4] | outcome [7] | outcome [5] | outcome [9] | Potency [18] | outcome [15]

CC(=O)[C@H]1CC[C@H]2[C@@H]3CC[C@H]4C[C@H](O)CC[C@]4(C)[C@H]3C(=O)C[C@]12C
inactive: efficacy [1] -24.6% | outcome [3] | outcome [4] | outcome [7] | outcome [5] | outcome [9] | Potency [18] | outcome [15]

NN=C(N)N
inactive: efficacy [1] -37.7% | outcome [3] | outcome [4] | outcome [7] | outcome [5] | outcome [9] | outcome [15]

CNCC(O)c1ccc(O)cc1 (configuration not stated)
145%: cell viability, % of control (lower = more cytotoxic) [13]
inactive: efficacy [1] -23.3% | outcome [3] | outcome [4] | outcome [7] | outcome [5] | outcome [9] | Potency [18] | outcome [15] | Potency [16] | Potency [17]
114%: viability (% of control) [14]

CC(C)=CC1C(C(=O)OCc2cccc(Oc3ccccc3)c2)C1(C)C (configuration not stated)
inactive: efficacy [1] -13.4% | outcome [3] | outcome [4] | outcome [7] | outcome [5] | outcome [9] | outcome [15]
